Source: PubChem BioAssay (NCI)
This is part of a sample that, as a whole, favours compounds with a hit. Of some 79,000 tested, about 15% had one in any assay. Active and inactive are the calls of the source. No stated cut-off is given here; in the data, active means growth inhibition above about 70%; inactive means the rest.

Legend:
[1] = NCI Yeast Anticancer Drug Screen. Data for the rad52 strain (AID 147);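 further: 0% = growth of vehicle-treated control cultures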; details: S. cerevisiae rad52 mutant growth inhibition, hits give high values
Procedure, shortened: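 Vehicle-treated cultures served as the reference for growth inhibition of compound-exposed yeast bearing a DNA repair mutation.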

[2] = NCI Yeast Anticancer Drug Screen. Data for the wt1 strain (AID 149);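 further: 0% = growth of vehicle-treated wt1 cultures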; details: S. cerevisiae wt1 strain (SPY 50644) growth inhibition, hits give high values
Procedure, shortened: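 Each compound is tested on wt1 yeast and the loss of growth versus vehicle gives the inhibition value.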

[3] = NCI Yeast Anticancer Drug Screen. Data for the rad50EPP+ strain (AID 151);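 further: 0% = growth of vehicle-treated control cultures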; details: S. cerevisiae rad50 mutant strain, hits give high values
Procedure, shortened: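 In this screen, rad50EPP+ yeast were exposed to compounds. Growth inhibition was scored against vehicle-treated controls.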

[4] = NCI Yeast Anticancer Drug Screen. Data for the mgt1 strain (AID 153); details: S. cerevisiae mgt1 mutant growth inhibition, hits give high values
Procedure, shortened: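 mgt1 strain exposed; growth vs vehicle control recorded as inhibition.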

[5] = NCI Yeast Anticancer Drug Screen. Data for the rad50 strain (AID 155);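 further: 0% = growth of vehicle-only cultures of the same strain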; details: S. cerevisiae rad50 strain growth inhibition, hits give high values
Procedure, shortened: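 Vehicle-treated cultures provide the reference for the growth inhibition reported for compound-exposed, repair-deficient yeast.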

[6] = NCI Yeast Anticancer Drug Screen. Data for the mec2-1 strain (AID 157); details: S. cerevisiae mec2-1 strain, hits give high values
Procedure, shortened: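 Vehicle-treated cultures served as reference for growth inhibition of compound-exposed mec2-1 yeast.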

[7] = NCI Yeast Anticancer Drug Screen. Data for the rad14 strain (AID 159);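 further: 0% = growth of vehicle-treated control cultures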; details: S. cerevisiae rad14 strain growth inhibition, hits give high values
Procedure, shortened: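 Inhibition of growth is reported for a repair-deficient yeast mutant following compound treatment, calculated relative to cultures that received vehicle.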

[8] = NCI Yeast Anticancer Drug Screen. Data for the sgs1 mgt1 strain (AID 161);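 further: 0% = growth of cultures given vehicle only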; details: S. cerevisiae sgs1 mgt1 strain, hits give high values
Procedure, shortened: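 Genetically altered yeast, compound exposure, growth inhibition relative to vehicle.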

[9] = NCI Yeast Anticancer Drug Screen. Data for the CLN2oe strain (AID 163);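 further: 0% = growth of vehicle-only control cultures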; details: S. cerevisiae CLN2oe strain, hits give high values
Procedure, shortened: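 Inhibition relative to vehicle-treated yeast is reported. Cells: strain with genetic alteration in cell-cycle control, grown with compound.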

[10] = NCI Yeast Anticancer Drug Screen. Data for the cln2 rad14 strain (AID 165);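 further: 0% = growth equal to vehicle treated cultures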; details: S. cerevisiae cln2 rad14 strain, hits give high values
Procedure, shortened: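 Each compound was tested on cln2 rad14 yeast. Inhibition of growth was calculated against vehicle-exposed controls.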

[11] = NCI Yeast Anticancer Drug Screen. Data for the bub3 strain (AID 167); details: S. cerevisiae bub3 mutant strain, hits give high values
Procedure, shortened: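 Mutant yeast screening strain plus compound; vehicle-treated cultures serve as the 0% inhibition reference.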

[12] = NCI Yeast Anticancer Drug Screen. Data for the mlh1 strain (AID 171);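 further: 0% = growth of vehicle-treated control cultures of the same strain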; details: S. cerevisiae mlh1 strain growth inhibition, hits give high values
Procedure, shortened: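 Vehicle-normalised growth inhibition of a repair- or checkpoint-altered yeast strain following compound treatment.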

[13] = NCI Yeast Anticancer Drug Screen. Data for the sgs1 strain (AID 173);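 further: 0% = growth of vehicle-only control cultures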; details: S. cerevisiae sgs1 mutant, hits give high values
Procedure, shortened: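 Screen format: yeast with repair or checkpoint alterations, compound exposure, growth read relative to vehicle.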

[14] = NCI Yeast Anticancer Drug Screen. Data for the rad18 strain (AID 177); details: S. cerevisiae rad18 mutant growth inhibition, hits give high values
Procedure, shortened: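 Test articles were incubated with altered yeast defective in DNA damage repair. Results are given as inhibition of growth versus vehicle.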

[15] = NCI Yeast Anticancer Drug Screen. Data for the mlh1 rad18 strain (AID 175); details: S. cerevisiae mlh1 rad18 strain growth inhibition, hits give high values
Procedure, shortened: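 Vehicle-treated cultures served as the reference for growth inhibition in a yeast strain carrying DNA damage repair alterations exposed to each compound.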

[16] = at 5.0 µM (retest, dose inferred, filed as 0.5)
[17] = at 50.0 µM (retest, dose inferred, filed as 5.0)

Measured: growth inhibition

O=Cc1ccc2c(c1)C(=O)c1ccccc1C2=O
active: [1]; at 33.0 µM 79% | [1]; at 100.0 µM 92% | [3]; at 33.0 µM 73% | [3]; at 100.0 µM 83% | [5]; at 33.0 µM 80% | [5]; at 50.0 µM 77.6% | [5]; at 100.0 µM 91% | [12]; at 100.0 µM 82% | [14]; at 100.0 µM 81%
inactive: [1]; at 1.2 µM 4% | [1]; at 3.7 µM 11% | [1]; at 11.0 µM 33% | [2]; at 1.2 µM 1% | [2]; at 3.7 µM -1% | [2]; at 11.0 µM 7% | [2]; at 33.0 µM 18% | [2]; at 100.0 µM 31% | [3]; at 1.2 µM 0% | [3]; at 3.7 µM 5% | [3]; at 11.0 µM 33% | [4]; at 1.2 µM 0% | [4]; at 3.7 µM 9% | [4]; at 11.0 µM 9% | [4]; at 33.0 µM 33% | [4]; at 100.0 µM 55% | [5]; at 1.2 µM 2% | [5]; at 3.7 µM 16% | [5]; [16] -11% | [5]; at 11.0 µM 44% | [5]; [17] 57% | [6]; at 1.2 µM 0% | [6]; at 3.7 µM 7% | [6]; [16] 6% | [6]; at 11.0 µM 12% | [6]; at 33.0 µM 21% | [6]; [17] 21% | [6]; at 50.0 µM 30.8% | [6]; at 100.0 µM 34% | [7]; at 1.2 µM 0% | [7]; at 3.7 µM -3% | [7]; at 11.0 µM 10% | [7]; at 33.0 µM 23% | [7]; at 100.0 µM 37% | [8]; [16] 5% | [8]; [17] 8% | [8]; at 50.0 µM 39.5% | [9]; at 1.2 µM -3% | [9]; at 3.7 µM -1% | [9]; at 11.0 µM 13% | [9]; at 33.0 µM 25% | [9]; at 100.0 µM 22% | [10]; [16] -21% | [10]; [17] 16% | [10]; at 50.0 µM 35.9% | [11]; at 1.2 µM -1% | [11]; at 3.7 µM -7% | [11]; [16] -3% | [11]; at 11.0 µM 8% | [11]; at 33.0 µM 9% | [11]; [17] 8% | [11]; at 50.0 µM 36.6% | [11]; at 100.0 µM 7% | [12]; at 1.2 µM 2% | [12]; at 3.7 µM 1% | [12]; at 11.0 µM 10% | [12]; at 33.0 µM 44% | [13]; at 1.2 µM -3% | [13]; at 3.7 µM -3% | [13]; at 11.0 µM 8% | [13]; at 33.0 µM 38% | [13]; at 100.0 µM 56% | [14]; at 1.2 µM -1% | [14]; at 3.7 µM 0% | [14]; at 11.0 µM 14% | [14]; at 33.0 µM 61%

COc1cc(/C=N/Nc2nnc3c4ccccc4c4ncccc4c3n2)cc(OC)c1OC
active: [1]; at 11.0 µM 81% | [1]; at 33.0 µM 74% | [1]; at 100.0 µM 89% | [3]; at 33.0 µM 80% | [3]; at 100.0 µM 84% | [5]; at 33.0 µM 81% | [5]; at 50.0 µM 93% | [5]; at 100.0 µM 86%
inactive: [1]; at 1.2 µM 40% | [1]; at 3.7 µM 51% | [2]; at 1.2 µM -22% | [2]; at 3.7 µM -1% | [2]; at 11.0 µM -1% | [2]; at 33.0 µM 4% | [2]; at 100.0 µM 9% | [3]; at 1.2 µM 20% | [3]; at 3.7 µM 36% | [3]; at 11.0 µM 58% | [4]; at 1.2 µM 0% | [4]; at 3.7 µM 1% | [4]; at 11.0 µM 3% | [4]; at 33.0 µM 5% | [4]; at 100.0 µM 6% | [5]; at 1.2 µM 18% | [5]; at 3.7 µM 36% | [5]; [16] 4% | [5]; at 11.0 µM 66% | [5]; [17] 62% | [6]; at 1.2 µM 15% | [6]; at 3.7 µM 1% | [6]; [16] -2% | [6]; at 11.0 µM 3% | [6]; at 33.0 µM 9% | [6]; [17] -5% | [6]; at 50.0 µM 22.1% | [6]; at 100.0 µM 11% | [7]; at 1.2 µM -1% | [7]; at 3.7 µM 2% | [7]; at 11.0 µM 5% | [7]; at 33.0 µM 8% | [7]; at 100.0 µM 14% | [8]; [16] -5% | [8]; [17] -2% | [8]; at 50.0 µM 34% | [9]; at 1.2 µM -8% | [9]; at 3.7 µM -2% | [9]; at 11.0 µM -2% | [9]; at 33.0 µM -3% | [9]; at 100.0 µM 1% | [10]; [16] -7% | [10]; [17] -6% | [10]; at 50.0 µM 47.8% | [11]; at 1.2 µM -1% | [11]; at 3.7 µM -1% | [11]; [16] 1% | [11]; at 11.0 µM -4% | [11]; at 33.0 µM -11% | [11]; [17] -16% | [11]; at 50.0 µM 6.55% | [11]; at 100.0 µM -8% | [13]; at 1.2 µM 2% | [13]; at 3.7 µM 5% | [13]; at 11.0 µM 4% | [13]; at 33.0 µM 9% | [13]; at 100.0 µM 10% | [15]; [16] -25% | [15]; [17] -8% | [15]; at 50.0 µM 55.6% | [14]; at 1.2 µM 11% | [14]; at 3.7 µM 8% | [14]; at 11.0 µM 21% | [14]; at 33.0 µM 29% | [14]; at 100.0 µM 30%
